Assay results published in the supplement of paper PMC11865577.

Assays:
Test in all cases: normalised indicator fluorescence (fraction of RNA + indicator signal without compound); higher = less displacement of indicator (weaker competition)
Conditions in all cases: compound concentration: 5 uM, 30 min
[1] = test system: hsa-mir-191 loop
In short: (§1)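 Values are ratios: indicator fluorescence, less a buffer-plus-indicator blank, over the RNA-plus-indicator signal with no compound, as the mean of two independent experiments. This displacement screen used TO-PRO-1 or TO-PRO-3 with RNA in 96-well plates, in 20 mM phosphate pH 7.0, 20 mM NaCl, 80 mM KCl. Compounds went in at about 5 uM final, and readings were taken after 30 min on an Infinite 200 PRO at 485 or 620 nm excitation.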

[2] = test system: hsa-mir-21 loop
In short: as §1

[3] = test system: hsa-mir-221 loop
In short: as §1

[4] = test system: hsa-mir-374a loop
In short: as §1

[5] = test system: hsa-mir-6850 loop
In short: as §1

[6] = indicator: TO-PRO-1 0.1 uM, RNA concentration: 0.1 uM
[7] = indicator: TO-PRO-3 0.5 uM, RNA concentration: 0.5 uM

| SMILES | normalised indicator fluorescence [1, 6] | normalised indicator fluorescence [1, 7] | normalised indicator fluorescence [2, 6] | normalised indicator fluorescence [2, 7] | normalised indicator fluorescence [3, 6] | normalised indicator fluorescence [3, 7] | normalised indicator fluorescence [4, 6] | normalised indicator fluorescence [4, 7] | normalised indicator fluorescence [5, 6] | normalised indicator fluorescence [5, 7] |
| --- | --- | --- | --- | --- | --- | --- | --- | --- | --- | --- |
| COC(=O)C1=CC[C@@]23CC[C@@H]([C@@](C)(/C=C/C=C(\C)C(=O)O)OC2=O)[C@@]3(OC(C)=O)CC1 [Pseudolaric Acid B] | 1.02 | 0.949 | 1.02 | 0.979 | 0.969 | 0.93 | 0.998 | 1.19 | 1.03 | 1.03 |
| CN1CCN(c2ccc(C(=O)Nc3n[nH]c4ccc(Cc5cc(F)cc(F)c5)cc34)c(NC3CCOCC3)c2)CC1 [Entrectinib] | 1.11 | 1.04 | 1.04 | 1.04 | 1.04 | 1.18 | 1.09 | 1.56 | 1.01 | 1.03 |
| O=c1ccc2ccc(O)cc2o1 [7-Hydroxycoumarin] | 1.06 | 1.06 | 1.05 | 0.997 | 1.11 | 1.01 | 1.07 | 1.15 | 0.986 | 1.05 |
| CC1(C)CC(=O)c2c(C(F)(F)F)nn(-c3ccc(C(N)=O)c(N[C@H]4CC[C@H](O)CC4)c3)c2C1 | 1.03 | 1.03 | 0.989 | 1.04 | 0.978 | 1.18 | 1.01 | 1.13 | 0.777 | 0.989 |
| Cn1cc(-c2ccc3c(c2)CCN3C(=O)Cc2cccc(C(F)(F)F)c2)c2c(N)ncnc21 | 1.04 | 1.1 | 1.06 | 1.07 | 1.08 | 1.03 | 1.23 | 1.18 | 0.993 | 1.18 |
| COc1ccc(O)cc1 [4-Methoxyphenol] | 0.962 | 1.17 | 0.99 | 1.05 | 1.08 | 1.04 | 1.19 | 1.14 | 0.977 | 1.11 |
| COc1ccc(C(=C2C(=O)Nc3ccccc32)c2ccc(OC)cc2)cc1 | 1 | 1.03 | 0.92 | 1.03 | 1.1 | 1.09 | 1.08 | 1.15 | 0.944 | 1.03 |
| CNC(=O)c1ccc(C)c(-n2c(C)cc(OCc3ccc(F)cc3F)c(Br)c2=O)c1 | 1.02 | 1.03 | 1.03 | 1.02 | 1.19 | 1.05 | 1 | 1.08 | 0.914 | 1.04 |
| CC(C)=CCC[C@](C)(O[C@@H]1O[C@H](CO)[C@@H](O)[C@H](O)[C@H]1O)[C@H]1CC[C@]2(C)[C@@H]1[C@H](O)C[C@@H]1[C@@]3(C)CC[C@H](O)C(C)(C)[C@@H]3[C@@H](O[C@@H]3O[C@H](CO)[C@@H](O)[C@H](O)[C@H]3O[C@@H]3OC[C@@H](O)[C@H](O)[C@H]3O)C[C@]12C [Notoginsenoside R1] | 1.04 | 1.01 | 1 | 0.991 | 1.15 | 0.995 | 1.21 | 1.09 | 0.982 | 1.01 |
| O=C(O)/C=C/c1ccc(Cn2ccnc2)cc1 [Ozagrel] | 0.962 | 1.05 | 0.996 | 1.03 | 1.07 | 1.05 | 1.12 | 1.19 | 0.929 | 1.03 |
| CC(=O)O[C@H]1C[C@@]2(C)[C@@H](C[C@@H](O)[C@H]3[C@@]4(C)CC[C@@H](O)[C@@H](C)[C@@H]4CC[C@@]32C)/C1=C(\CCC=C(C)C)C(=O)O [Fusidine] | 0.992 | 1.01 | 0.976 | 1.08 | 1.04 | 1.02 | 1.15 | 1.21 | 1.06 | 1.06 |
| C[C@H]1[C@H](C)CC[C@]2(C(=O)O[C@@H]3O[C@H](CO[C@@H]4O[C@H](CO)[C@@H](O[C@@H]5O[C@H](C)[C@H](O)[C@@H](O)[C@H]5O)[C@H](O)[C@H]4O)[C@@H](O)[C@H](O)[C@H]3O)CC[C@]3(C)C(=CC[C@@H]4[C@@]5(C)C[C@@H](O)[C@H](O)[C@@](C)(CO)[C@@H]5CC[C@]43C)[C@H]12 [Asiaticoside] | 1.02 | 1.03 | 0.968 | 0.996 | 0.992 | 1.03 | 1.09 | 1.16 | 1.03 | 1.11 |
| Cc1cccc(CC(=O)N2CCc3c2ccc(-c2cn(C)c4ncnc(N)c24)c3F)n1 | 1.03 | 1.06 | 1 | 1.04 | 1.08 | 1.01 | 1.14 | 1.06 | 0.973 | 0.993 |
| CCOc1cc(C(=O)N2CCC(N3CCN(C)CC3)CC2)ccc1Nc1ncc2c(n1)N(C1CCCC1)c1ccccc1C(=O)N2C | 1.09 | 1.04 | 0.946 | 1.01 | 1.03 | 1.01 | 1.07 | 1.1 | 0.938 | 1 |
| O=C1c2c(O)cc(O)cc2OC(c2ccc(O)c(O)c2)C1O (stereo not given) [Taxifolin] | 0.994 | 1.06 | 0.976 | 1.05 | 1.05 | 1.11 | 1.13 | 1.15 | 0.944 | 1.08 |
| O=C(O)C(O)Cc1ccc(O)c(O)c1 (stereo not given) [Sodium Danshensu] | 0.941 | 1.02 | 0.888 | 1.05 | 0.976 | 1.05 | 1.07 | 0.994 | 0.964 | 1.08 |
| CN1CCN(c2nc(C3=C(c4c[nH]c5ccccc45)C(=O)NC3=O)c3ccccc3n2)CC1 [Sotrastaurin] | 0.995 | 1.01 | 1.13 | 1.04 | 1.03 | 0.999 | 1.19 | 1.3 | 0.954 | 0.996 |
| CC1(C)C=Cc2c(ccc3c2OC[C@@H](c2ccc(O)cc2O)C3)O1 [Glabridin] | 1.07 | 1.05 | 1.05 | 1.03 | 1.04 | 1 | 1.13 | 1.2 | 0.981 | 1.01 |
| COc1ccc([C@@H]2OC[C@H]3[C@@H]2CO[C@@H]3c2ccc(O[C@@H]3O[C@H](CO)[C@@H](O)[C@H](O)[C@H]3O)c(OC)c2)cc1OC [Forsythin] | 1.06 | 1.04 | 0.926 | 0.988 | 0.939 | 1.04 | 1.09 | 1.09 | 0.927 | 1.07 |
